Results on 39 molecules are retold here after PubChem BioAssay AID504321 (NMMLSC, 2011).

Unmarked numbers belong to inactive results. Calls of active or inactive are those of the source.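 Rule for the calls: active = GFP response vs DMSO above 150% with enough events counted; inconclusive = fewer than 70 events counted for a yeast strain; inactive = the rest.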

This test is described as follows: yeast MEP2-GFP fusion level changes, TOR pathway – flow cytometry, third cherry pick, S. cerevisiae, confirmation (AID 504321).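 Note: median per-cell GFP fluorescence by flow cytometry across all yeast cells; ratio of sample to DMSO median GFP so 100% equals the DMSO level.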 Particulars: S. cerevisiae MEP2-GFP strain, 3 h, at 10 µM, active compounds read high. A general note: A flow cytometer gives signals particle by particle.
Regarding `Nc1ccc(O)c2c1C(=O)c1ccccc1C2=O`, the GFP response vs DMSO is 112%.

Regarding `O=C(Nc1ccccc1)ON=C1c2ccccc2-c2ccccc21`, the GFP response vs DMSO was 99%. For `CNc1nc(N)c([N+](=O)[O-])c(Nc2cccc(Cl)c2)n1`, the GFP response vs DMSO was 170% (active). Take `CC(C)Nc1ncnc2ccc(Br)cc12`: the GFP response vs DMSO was 112%. Under `C/C(=C\C(=O)c1ccccc1)Nc1ccc(O)cc1` stands 105%; under `CC(=O)Nc1ccc(-c2nc3ccccc3o2)cc1`, 110%; under `CCC(C)Nc1nc(N)c([N+](=O)[O-])c(Nc2cc(OC)ccc2OC)n1` (centres undefined), 114%.

Regarding `Nc1[nH]c(=O)nc(Nc2ccccc2)c1N=O`, the GFP response vs DMSO is 108%.

In the case of `O=C(Nc1cccc2ccccc12)ON=C1CCCCC1`, the GFP response vs DMSO was 121%. For `O=C1c2ccccc2C(=O)c2c1cccc2N(CCO)CCO`, the GFP response vs DMSO was 108%. On to `COc1ccccc1Nc1nc(NCCCN(C)C)nc(N)c1[N+](=O)[O-]`, for which the GFP response vs DMSO was 112%. With `O=C(N/N=C/c1ccccc1)c1cccc2ccccc12` the figure was 103%; with `Oc1ccc(Cl)c2cccnc12`, 101%; with `C=CCNc1ncnc2ccccc12`, 114%. With `Oc1c(Cl)cc(Cl)c2cccnc12` the figure was 181% (active); with `COC(=O)c1cc(=O)c2cccc(OC)c2[nH]1`, 110%. As to `CC(=O)C(Cl)C(=O)Nc1ccccc1` (centres undefined), the GFP response vs DMSO was 118%.

With `CS(=O)(=O)c1nc(-c2ccc(F)cc2)cc(C(F)(F)F)n1`, the GFP response vs DMSO is 133%. On to `Cc1ccc(C(=O)Nc2nc(-c3ccccn3)cs2)o1`, for which the GFP response vs DMSO is 103%. Under `COc1cccc2c(Cl)c(CCCl)c(C)nc12` stands 101%.

For `Oc1ccc(F)c2cccnc12`, the GFP response vs DMSO was 116%. Regarding `CCC(=O)Nn1cnc2c(c1=O)C1(CCCCC1)Cc1ccccc1-2`, the GFP response vs DMSO was 110%. For the molecule `OCc1ccnc2c(O)cccc12`, the GFP response vs DMSO was 108%. With `COc1ccc(N/C(C)=C/C(=O)c2ccccc2)cc1` the figure was 103%; with `C/C(=C\C(=O)c1ccc(C)cc1)Nc1cccc(O)c1`, 108%.

`COc1cc(OC)cc(C(=O)Nc2ccc(-c3nc4ccccc4o3)cc2)c1`: the GFP response vs DMSO was 110%.

Turning to `Cn1c(=O)c2c(n3cnnc13)-c1ccccc1CC21CCCC1`, the GFP response vs DMSO is 112%. As to `O=C(Nc1ccccc1)O/N=C1/CCCc2occc21`, the GFP response vs DMSO is 112%. With `CCOC(=O)CS(=O)(=O)c1nc(-c2ccccc2)cc(C(F)(F)F)n1` the figure was 151% (active); with `COc1ccccc1OCc1cc(C(=O)N2CCN(C)C(c3ccccc3)C2)no1` (centres undefined), 110%; with `Cn1cccc1C(=O)Nc1nc(-c2ccccn2)cs1`, 101%.

For `NC(=O)c1ccnc2c(O)cccc12`, the GFP response vs DMSO was 108%. With `Cc1cc(C)c(NC(=O)CC(=O)c2ccccc2)c(Cl)c1` the figure was 105%. Under `OCCNc1ncnc2ccc(Br)cc12` stands 101%; under `CCN(CC)c1ncnc2ccc(Br)cc12`, 114%; under `CCCCC(=O)NCCc1cc2c(OC)ccc(OC)c2[nH]c1=O`, 108%. As to `Cc1nc2c(O)cccc2cc1CO`, the GFP response vs DMSO was 103%. Under `COCCCNc1nc(N)c([N+](=O)[O-])c(Nc2cc(OC)ccc2OC)n1` stands 110%; under `O=C(N/N=C/c1ccccc1O)c1cccc2ccccc12`, 110%.
